The values that follow come from PubChem BioAssay (Tox21).

Where “and” joins values, the source holds several entries; their conditions need not be identical. Equal entries are not always repeated. A number with no mark means an inactive call. Inconclusive results are not listed. Calls of active or inactive are those of the source. Unless noted, calls follow the shape of the dose curve; as a rule, active = well fitted curve in the direction sought with a large enough effect in the repeat runs; inconclusive = weak or mixed curves; inactive = no such curve, though single readings can be large; an effect the other way counts as inactive or inconclusive.

Assay [1] in a line: Caspase-3/7 induction in HepG2 cells by small molecules, qHTS assay (AID 1346978). Also: nearly all actives have a fitted effect of over 15% in size. The procedure, abridged:
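Wild-type HepG2 cells, 2,000/well, settled 5 hr at 37 C and 5% CO2, then compound-treated for 17 hr; caspase-3/7 activity read by luminescent Caspase-Glo 3/7 after 30 min at room temperature.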

Assay [2] is described as follows: Caspase-3/7 induction in CHO-K1 cells by small molecules, qHTS assay (AID 1346980). Also: nearly all actives have a fitted effect of over 15% in size. The procedure, abridged:
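Wild-type CHO-K1 cells exposed to compounds for 17hr at 37 C, 5% CO2. Caspase-3/7 activity then measured by Caspase-Glo 3/7 luminescence after 30min at room temperature.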
(In qHTS, concentration-response curves come from the screen itself.)

The target of assay [3] is Nuclear receptor subfamily 1 group I member 2 (Homo sapiens) (UniProt O75469). The assay is described as follows: Human pregnane X receptor (PXR) small molecule agonists, qHTS assay (AID 1346982). Also: nearly all actives have a fitted effect of over 35% in size. Also: potency is read from the fitted curve at half-maximal effect. The gist of the method: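 After plating in 5% charcoal-stripped FBS and a 5 hr rest, PXR-Luc HepG2 cells received compounds in DMSO. Following 24 hr at 37 C, ONE-Glo was added and light output read.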
Sequence of Nuclear receptor subfamily 1 group I member 2 (Homo sapiens) (O75469 whole entry, looked up): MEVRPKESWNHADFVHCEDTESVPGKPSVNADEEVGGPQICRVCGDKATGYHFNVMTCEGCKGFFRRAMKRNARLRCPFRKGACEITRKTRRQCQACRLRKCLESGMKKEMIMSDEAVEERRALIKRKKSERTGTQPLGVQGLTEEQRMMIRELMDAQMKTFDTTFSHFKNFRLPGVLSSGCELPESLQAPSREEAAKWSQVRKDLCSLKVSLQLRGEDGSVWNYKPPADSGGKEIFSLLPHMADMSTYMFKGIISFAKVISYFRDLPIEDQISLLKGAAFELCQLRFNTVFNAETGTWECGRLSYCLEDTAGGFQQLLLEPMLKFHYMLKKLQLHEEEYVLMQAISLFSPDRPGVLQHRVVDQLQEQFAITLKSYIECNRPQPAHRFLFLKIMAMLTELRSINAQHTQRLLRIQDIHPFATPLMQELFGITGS

In assay [4] the target is Acetylcholinesterase (Homo sapiens) (UniProt P22303). The assay is described as follows: Acetylcholinesterase (AChE) small molecule antagonists: colormetric cell-based qHTS assay (AID 1347395; calls by dose curve; also: nearly all actives have a fitted effect of over 30% in size). The procedure, abridged: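 Quantitative HTS in attached SH-SY5Y cells: 30 min compound exposure, then 90 min with acetylthiocholine and DTNB at 37 C; colour from thiocholine reports AChE activity.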
Sequence of Acetylcholinesterase (Homo sapiens) (P22303 whole entry, looked up): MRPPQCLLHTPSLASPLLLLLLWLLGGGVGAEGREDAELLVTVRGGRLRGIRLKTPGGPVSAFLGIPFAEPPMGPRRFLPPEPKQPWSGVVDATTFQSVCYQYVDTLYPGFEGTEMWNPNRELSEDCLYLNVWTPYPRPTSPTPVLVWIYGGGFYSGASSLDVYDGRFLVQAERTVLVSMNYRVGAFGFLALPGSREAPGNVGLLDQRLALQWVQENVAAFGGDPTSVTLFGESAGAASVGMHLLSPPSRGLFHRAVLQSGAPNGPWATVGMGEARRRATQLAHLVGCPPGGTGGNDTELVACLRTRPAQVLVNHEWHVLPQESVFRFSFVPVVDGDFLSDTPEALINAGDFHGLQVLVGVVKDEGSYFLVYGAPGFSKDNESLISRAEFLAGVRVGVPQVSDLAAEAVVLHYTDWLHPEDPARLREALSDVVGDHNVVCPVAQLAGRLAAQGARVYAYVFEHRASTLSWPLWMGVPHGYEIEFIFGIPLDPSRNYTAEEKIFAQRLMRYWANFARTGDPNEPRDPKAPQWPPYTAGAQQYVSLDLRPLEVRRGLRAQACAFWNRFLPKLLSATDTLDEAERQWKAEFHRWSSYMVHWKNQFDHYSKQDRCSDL

For assay [5] the target is unchanged. The assay is described as follows: Acetylcholinesterase (AChE) small molecule antagonists: fluorescence cell-based qHTS assay (AID 1347398; calls by dose curve; also: nearly all actives have a fitted effect of over 50% in size). Conditions: Potency: AChE activity. The gist of the method: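 Cells (SH-SY5Y) attached overnight, were dosed with compound or DMSO vehicle for 30 min at 37 C, and then incubated 40 min at room temperature with acetylthiocholine and Thiolite Green; green fluorescence indexed AChE activity.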

Assay [6] shares this target. The assay is described as follows: Acetylcholinesterase (AChE) small molecule antagonists: enzyme-based qHTS assay with human liver microsomes (AID 1347399; calls by dose curve; also: nearly all actives have a fitted effect of over 60% in size). Conditions: Potency: qHTS inhibition. The procedure, abridged:
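Recombinant human AChE (50 mU/mL in the enzyme mix) and human liver microsomes (0.25 mg/mL final) were preincubated with compound and NADPH (0.25 mg/mL final) for 30 min at 37 C. Acetylthiocholine/DTNB was then added; thiocholine was read colorimetrically after 10 min at room temperature.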

For assay [7], the target named is Cytochrome P450 2C19 (Homo sapiens) (UniProt P33261). The assay is described as follows: Cytochrome P450 Family 2 Subfamily C Member 19 (CYP2C19) small molecule antagonists: luciferase reporter qHTS assay (AID 1671197). Also: nearly all actives have a fitted effect of over 65% in size. Also: potency is read from the fitted curve at half-maximal effect. The procedure, abridged: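 Inhibition of CYP2C19 was scored from loss of luminescence in a P450-Glo proluciferin substrate assay, NADPH-started and run 1 h at 37C, with ketoconazole as positive control.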
Sequence of Cytochrome P450 2C19 (Homo sapiens) (P33261 whole entry, looked up): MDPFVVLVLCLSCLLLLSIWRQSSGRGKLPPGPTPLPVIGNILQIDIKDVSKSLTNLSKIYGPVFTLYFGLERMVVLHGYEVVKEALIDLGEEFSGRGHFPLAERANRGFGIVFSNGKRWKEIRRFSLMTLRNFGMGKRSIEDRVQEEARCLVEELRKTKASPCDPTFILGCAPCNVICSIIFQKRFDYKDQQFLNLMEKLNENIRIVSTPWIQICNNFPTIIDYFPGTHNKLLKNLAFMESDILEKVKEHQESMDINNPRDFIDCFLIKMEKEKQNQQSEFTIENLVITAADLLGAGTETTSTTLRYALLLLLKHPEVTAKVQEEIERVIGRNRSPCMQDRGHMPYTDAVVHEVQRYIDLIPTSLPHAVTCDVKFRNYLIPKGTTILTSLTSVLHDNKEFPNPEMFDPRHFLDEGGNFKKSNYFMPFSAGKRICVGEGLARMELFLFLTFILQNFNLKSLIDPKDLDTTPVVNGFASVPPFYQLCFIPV
On the technique in general: In a reporter assay the amount or activity of a reporter protein is the signal.

The target of assay [8] is Cytochrome P450 2C9 (Homo sapiens) (UniProt P11712). The assay is described as follows: Cytochrome P450 Family 2 Subfamily C Member 9 (CYP2C9) small molecule antagonists: luciferase reporter qHTS assay (AID 1671198). Also: nearly all actives have a fitted effect of over 50% in size. Also: potency is read from the fitted curve at half-maximal effect. The gist of the method:
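P450-Glo proluciferin substrate with CYP2C9 enzyme; 10 min RT preincubation, then NADPH regeneration 1 h at 37C; luciferin detection reagent 20 min RT, luminescence in relative luminescence units.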

Assay [9] concerns the target Cytochrome P450 1A2 (Homo sapiens) (UniProt P05177). The assay is described as follows: Cytochrome P450 Family 1 Subfamily A Member 2 (CYP1A2) small molecule antagonists: luciferase reporter qHTS assay (AID 1671199). Also: nearly all actives have a fitted effect of over 50% in size. Also: potency is read from the fitted curve at half-maximal effect. The procedure, abridged:
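Quantitative high-throughput format using the P450-Glo CYP1A2 system. Reaction initiated by NADPH regeneration solution, 1 h at room temperature, then stopped with detection reagent; luminescence measured 20 min later.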

The target in assay [10] is Voltage-gated inwardly rectifying potassium channel KCNH2 (Homo sapiens) (UniProt Q12809). The assay is described as follows: Human Ether-a-go-go-Related Gene (hERG) channel small molecule antagonists: fluorescence cell-based qHTS assay (AID 1671200). Also: nearly all actives have a fitted effect of over 50% in size. Also: potency is read from the fitted curve at half-maximal effect. The procedure, abridged: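 First, 1000 cells per well are seeded and cultured overnight at 37 C. Next, FluxOR II dye is loaded for 1 h at room temperature, protected from light. After 10 more minutes, stimulus is added and fluorescence is read.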
Sequence of Voltage-gated inwardly rectifying potassium channel KCNH2 (Homo sapiens) (Q12809 whole entry, looked up): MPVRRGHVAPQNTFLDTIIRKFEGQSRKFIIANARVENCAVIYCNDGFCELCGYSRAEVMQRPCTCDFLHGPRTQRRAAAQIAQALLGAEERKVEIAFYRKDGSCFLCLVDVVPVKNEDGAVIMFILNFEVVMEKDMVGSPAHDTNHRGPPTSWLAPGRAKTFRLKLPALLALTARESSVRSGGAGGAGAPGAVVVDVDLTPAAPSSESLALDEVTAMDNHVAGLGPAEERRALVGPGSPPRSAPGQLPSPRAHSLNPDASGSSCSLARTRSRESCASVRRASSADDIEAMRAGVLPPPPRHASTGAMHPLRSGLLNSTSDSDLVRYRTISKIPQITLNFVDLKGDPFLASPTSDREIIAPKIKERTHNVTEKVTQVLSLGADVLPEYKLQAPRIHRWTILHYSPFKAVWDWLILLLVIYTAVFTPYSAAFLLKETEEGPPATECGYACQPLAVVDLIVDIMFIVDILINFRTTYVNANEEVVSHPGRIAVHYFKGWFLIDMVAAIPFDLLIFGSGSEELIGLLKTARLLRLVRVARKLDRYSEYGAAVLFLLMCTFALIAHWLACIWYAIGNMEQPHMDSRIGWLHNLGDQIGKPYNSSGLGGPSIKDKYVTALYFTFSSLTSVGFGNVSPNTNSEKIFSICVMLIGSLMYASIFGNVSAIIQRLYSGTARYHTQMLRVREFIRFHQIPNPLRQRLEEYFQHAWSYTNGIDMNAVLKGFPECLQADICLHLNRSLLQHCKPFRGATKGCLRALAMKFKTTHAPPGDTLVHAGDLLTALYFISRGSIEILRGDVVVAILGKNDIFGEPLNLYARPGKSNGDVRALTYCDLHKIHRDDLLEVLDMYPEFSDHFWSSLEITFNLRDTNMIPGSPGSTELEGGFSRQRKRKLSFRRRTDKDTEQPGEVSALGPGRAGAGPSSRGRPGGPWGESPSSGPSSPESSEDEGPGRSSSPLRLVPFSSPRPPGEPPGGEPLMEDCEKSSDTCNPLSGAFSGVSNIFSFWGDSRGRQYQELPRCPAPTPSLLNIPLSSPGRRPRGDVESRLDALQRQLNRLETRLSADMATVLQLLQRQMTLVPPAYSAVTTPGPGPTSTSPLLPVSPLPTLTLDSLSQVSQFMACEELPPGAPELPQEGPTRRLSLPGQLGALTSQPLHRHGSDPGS
A general note: Block of hERG is tested as a sign of cardiac risk.

Assay [11] has as its target Acetylcholinesterase (Homo sapiens) (UniProt P22303). The assay is described as follows: Acetylcholinesterase (AChE) small molecule antagonists: enzyme-based qHTS assay (AID 1347397; calls by dose curve; also: nearly all actives have a fitted effect of over 55% in size). Conditions: Potency: AChE enzyme activity inhibition. The procedure, abridged:
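In this quantitative HTS, compounds from the Tox21 10K collection were preincubated 30 min at ambient temperature with recombinant human AChE dispensed at 50 mU/mL. Hydrolysis of acetylthiocholine was then followed for 10 min by DTNB colour development.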

The target of assay [12] is Cytochrome P450 2D6 (Homo sapiens) (UniProt P10635). The assay is described as follows: Cytochrome P450 Family 2 Subfamily D Member 6 (CYP2D6) small molecule antagonists: luciferase reporter qHTS assay (AID 1671196). Also: nearly all actives have a fitted effect of over 50% in size. Also: potency is read from the fitted curve at half-maximal effect. The procedure, abridged:
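Quantitative HTS of Tox21 chemicals against CYP2D6 using a luminescent proluciferin substrate. After NADPH addition, 1 h room-temperature reaction; luminescence recorded 20 min post detection reagent.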

Assay [13] deals with Cytochrome P450 3A4 (Homo sapiens) (UniProt P08684). The assay is described as follows: Cytochrome P450 Family 3 Subfamily A Member 4 (CYP3A4) small molecule antagonists: luciferase reporter qHTS assay (AID 1671201). Also: nearly all actives have a fitted effect of over 50% in size. Also: potency is read from the fitted curve at half-maximal effect. The procedure, abridged: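 Enzyme and proluciferin substrate are mixed with test chemicals for 10 min, then NADPH regeneration system drives turnover for 1 h at room temperature. A detection reagent halts the reaction; luminescence after 20 min gives relative activity.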
Sequence of Cytochrome P450 3A4 (Homo sapiens) (P08684 whole entry, looked up): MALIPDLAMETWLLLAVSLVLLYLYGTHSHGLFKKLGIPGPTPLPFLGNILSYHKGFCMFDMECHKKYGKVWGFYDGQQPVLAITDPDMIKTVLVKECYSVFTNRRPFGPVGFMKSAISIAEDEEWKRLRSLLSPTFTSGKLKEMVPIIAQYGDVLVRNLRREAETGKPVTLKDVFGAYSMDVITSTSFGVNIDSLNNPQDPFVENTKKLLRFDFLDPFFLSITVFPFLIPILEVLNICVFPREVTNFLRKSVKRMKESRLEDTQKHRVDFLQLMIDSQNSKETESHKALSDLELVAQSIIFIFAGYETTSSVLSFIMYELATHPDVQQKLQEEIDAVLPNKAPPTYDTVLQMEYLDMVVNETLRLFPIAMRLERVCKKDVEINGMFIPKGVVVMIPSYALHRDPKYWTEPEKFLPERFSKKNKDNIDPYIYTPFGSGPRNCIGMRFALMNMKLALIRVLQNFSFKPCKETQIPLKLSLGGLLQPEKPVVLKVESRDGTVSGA

In assay [14] the target is Nuclear receptor subfamily 1 group I member 2 (Rattus norvegicus) (UniProt Q9R1A7). The assay is described as follows: Rat pregnane X receptor (rPXR) activation by small molecules, qHTS assay (AID 1346983). Also: nearly all actives have a fitted effect of over 20% in size. Conditions: rPXR luciferase reporter cells, One-Glo luminescence, 24 h; max activation: active compounds read high. The procedure, abridged: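 Cell-based rPXR activation assay: rPXR cells, 2,000 per well, rested 5hr at 37 C, then exposed to compounds in DMSO for 24 hr at 37 C. Luciferase activity read by One-Glo luminescence after 30 min at room temperature.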

The target of assay [15] is Nuclear receptor subfamily 1 group I member 2 (Homo sapiens) (UniProt O75469). The assay is described as follows: CYP3A4 induction through human pregnane X receptor (PXR) by small molecules, qHTS assay (AID 1346984). Also: nearly all actives have a fitted effect of over 40% in size. The gist of the method:
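Human PXR activation is tracked via CYP3A4 promoter-luciferase in DPX-2 (HepG2) cells. Compounds treat cells for 24hr at 37C, and luminescence is read after One-Glo.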

Assay [16] has the same target. The assay is described as follows: Human pregnane X receptor (PXR) activation by small molecules, qHTS assay (AID 1346985). Also: nearly all actives have a fitted effect of over 40% in size. The gist of the method:
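DPX-2 cells (HepG2 co-transfected with a PXR response element and a CYP3A4-promoter luciferase construct) were seeded at 2,000 per well, rested 5 hr at 37C, then exposed to DMSO-dissolved compounds for 24 hr. Activation was read as luciferase luminescence.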
% is scaled to controls: 0 for no effect and ±100 for the full control effect.

Sequence of Cytochrome P450 1A2 (Homo sapiens) (P05177 whole entry, looked up): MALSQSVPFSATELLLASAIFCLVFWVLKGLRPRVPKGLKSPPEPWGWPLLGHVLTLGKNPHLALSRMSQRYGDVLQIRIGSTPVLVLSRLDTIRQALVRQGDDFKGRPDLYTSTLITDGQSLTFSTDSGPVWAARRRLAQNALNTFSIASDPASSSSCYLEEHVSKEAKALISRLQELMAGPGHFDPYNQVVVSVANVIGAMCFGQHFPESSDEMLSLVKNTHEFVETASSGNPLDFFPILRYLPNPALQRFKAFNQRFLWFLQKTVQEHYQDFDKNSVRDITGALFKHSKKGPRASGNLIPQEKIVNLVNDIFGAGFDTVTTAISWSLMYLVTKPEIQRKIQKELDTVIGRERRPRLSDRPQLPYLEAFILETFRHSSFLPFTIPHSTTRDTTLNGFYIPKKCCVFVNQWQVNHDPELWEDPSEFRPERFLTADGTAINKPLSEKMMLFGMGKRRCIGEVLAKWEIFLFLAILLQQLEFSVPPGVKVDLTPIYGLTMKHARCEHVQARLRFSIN
Sequence of Cytochrome P450 2C9 (Homo sapiens) (P11712 whole entry, looked up): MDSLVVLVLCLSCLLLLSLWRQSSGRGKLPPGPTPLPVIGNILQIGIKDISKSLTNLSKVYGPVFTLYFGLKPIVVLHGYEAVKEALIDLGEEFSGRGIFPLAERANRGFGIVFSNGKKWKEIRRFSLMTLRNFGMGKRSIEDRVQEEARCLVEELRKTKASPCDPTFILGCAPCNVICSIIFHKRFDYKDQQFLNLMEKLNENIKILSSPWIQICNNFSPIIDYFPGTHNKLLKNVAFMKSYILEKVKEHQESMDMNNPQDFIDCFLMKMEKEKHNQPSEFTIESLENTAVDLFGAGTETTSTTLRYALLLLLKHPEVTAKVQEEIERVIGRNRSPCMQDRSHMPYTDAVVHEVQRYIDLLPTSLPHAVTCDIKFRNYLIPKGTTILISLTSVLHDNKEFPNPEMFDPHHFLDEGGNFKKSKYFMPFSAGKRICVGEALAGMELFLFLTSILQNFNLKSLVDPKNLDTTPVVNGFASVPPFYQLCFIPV
Sequence of Cytochrome P450 2D6 (Homo sapiens) (P10635 whole entry, looked up): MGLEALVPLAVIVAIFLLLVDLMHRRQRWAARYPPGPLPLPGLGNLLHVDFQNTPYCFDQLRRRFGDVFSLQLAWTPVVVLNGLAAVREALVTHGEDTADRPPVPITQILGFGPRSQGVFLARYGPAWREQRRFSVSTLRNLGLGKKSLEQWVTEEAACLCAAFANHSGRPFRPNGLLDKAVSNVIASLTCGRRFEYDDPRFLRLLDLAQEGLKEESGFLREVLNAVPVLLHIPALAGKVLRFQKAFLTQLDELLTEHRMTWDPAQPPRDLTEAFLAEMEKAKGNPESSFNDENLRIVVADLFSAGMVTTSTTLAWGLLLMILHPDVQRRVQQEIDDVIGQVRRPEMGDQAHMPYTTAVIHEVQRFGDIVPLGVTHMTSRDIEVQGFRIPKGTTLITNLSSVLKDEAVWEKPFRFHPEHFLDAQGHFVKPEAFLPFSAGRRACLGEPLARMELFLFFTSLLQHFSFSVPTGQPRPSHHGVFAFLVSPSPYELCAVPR

In the case of `CCCCN(N=O)C(=N)N[N+](=O)[O-]`, the Potency result in assay [1], in assay [2], in [3], in [4], in assay [5] and in assay [6] was “inactive” each time. The Potency entry in assay [7], in [8] and in assay [10] was “inactive” throughout. In addition, the Potency in [9] was 40.8 µM (active).

For `CCCCC(O)(Cn1cncn1)c1ccc(Cl)cc1Cl` (centres undefined), the Potency result in [2], in assay [11], in [5], in [6] and in assay [10] was “inactive” in each case. Besides, the Potency in assay [3] was 24.3 µM (active); in assay [12] it was 31.7 µM (active); in assay [7], 0.252 µM (active); in [8], 0.71 µM (active); in assay [9], 35.6 µM (active); in assay [13] it was 0.126 µM (active).

In the case of `CCOc1nc(F)cc2nc(S(=O)(=O)Nc3c(Cl)cccc3Cl)nn12`, the Potency result in assay [1], in [2], in assay [3], in assay [4], in assay [11] and in assay [5] was “inactive” in each case. Besides, the Potency result in assay [6], in [12], in assay [7], in assay [9] and in [10] was “inactive” each time. Moreover, the Potency in assay [8] is 71 µM (active).

Consider `CCCCCCCCCC(=O)O[C@H]1CC[C@H]2[C@@H]3CCC4=CC(=O)CC[C@@H]4[C@H]3CC[C@]12C`, for which the Potency entry in assay [1], in [2], in assay [15], in assay [16], in assay [4] and in assay [11] was “inactive” each time. In addition, the Potency result in [5], in assay [6], in assay [12], in assay [9] and in [10] was “inactive” throughout. Further, the max activation in assay [14] was -0.997%. The Potency in assay [7] was 21.9 µM (active); in [8] it was 15.5 µM (active).

With `Clc1cc(C(Cl)(Cl)Cl)cnc1Cl`, the Potency entry in [2], in assay [4], in assay [5], in assay [6], in assay [12] and in assay [10] was “inactive” throughout. For the same compound, the figures for the Potency in assay [3], in assay [9] and in assay [13] were 54.5 µM (active), 7.96 µM (active) and 8.94 µM (active), respectively.

Consider `O=C1C(=O)c2cccc3cccc1c23`, for which the Potency result in assay [2], in assay [4], in [6], in [10] and in assay [13] was “inactive” in each case. In addition, the Potency in assay [3] is 54.4 µM (active); in assay [7], 39.9 µM (active); in assay [9] it was 8.93 µM (active).

With `CC(=O)c1cc2c(cc1C)C(C)(C)C(C)CC2(C)C` (centres undefined), the Potency entry in assay [11], in assay [5], in [6] and in assay [12] was “inactive” throughout. Further, the Potency in [8] is 35.6 µM (active); in assay [10] it was 13.8 µM (active); in assay [13], 25.2 µM (active).

Take `C(=NC1CCCCC1)=NC1CCCCC1`: the Potency entry in [1], in assay [2], in assay [11], in assay [5], in assay [6] and in assay [8] was “inactive” throughout. The Potency entry in [9], in assay [10] and in assay [13] was “inactive” in each case. For the same compound, the Potency was 61.5 µM (active) and 54.5 µM (active) in assay [3]; 63.3 µM (active) in assay [12].

`CC(C)(CCl)C(=O)Cl`: the Potency result in assay [1], in [2], in assay [4], in assay [11], in assay [5] and in [6] was “inactive” each time. Also, the Potency entry in assay [7], in assay [8], in assay [9], in assay [10] and in assay [13] was “inactive” in each case.

For `c1cc2ccc3cccc4ccc(c1)c2c34`, the Potency entry in [1], in assay [2], in [4], in [11], in assay [5] and in assay [6] was “inactive” in each case. Besides, in assay [10], the Potency result is “inactive”. Also, the Potency in [3] is 25.5 µM (active); in assay [7], 16.7 µM (active); in assay [8], 74.4 µM (active); in assay [9] it was 0.564 µM (active).
